In article PMC4552634, “A New Set of Chemical Starting Points with Plasmodium falciparum Transmission-Blocking Potential for Antimalarial Drug Discovery” (PLoS ONE, 2015):
About 3,200 (25%) of roughly 13,000 compounds showed an effect of 50% or more. Some of the results follow.

system: P. falciparum stage V gametocytes; set-up: BacTiter-Glo ATP luminescence viability of purified stage V gametocytes in 384-well plates, per cent inhibition versus DMSO; conditions: 48 h, 5 µM; inhibitor

Structure (SMILES)	% Inhibition [%]
Clc1ccccc1/C=C/c1cncnc1Nc1ccc2nc(Cc3ccccc3)[nH]c2c1 [TCMDC-138659]	0.669
COc1cccc(-c2cc3c(NCc4ccncc4)nccc3s2)c1 [TCMDC-135200]	-6.172
COc1ccc(-c2cccc(NC(=O)c3cccc(Cl)c3)c2)cc1CNC(C)C [TCMDC-133340]	-37.98
CC(C)CCN1CCC(Oc2ccc(NC(=O)c3ccc4ncccc4c3)cc2Cl)C1 (stereo not shown) [TCMDC-133982]	6.933
O=C(C1CCCC1)N1CCOC(CCN2CCC(c3ccccc3)CC2)(c2ccc(Cl)c(Cl)c2)C1 (stereo not shown) [TCMDC-135327]	-12.01
CN1CCC(NCc2ccc(-c3ccc(S(=O)(=O)NC4CCC4)s3)cc2)CC1 [TCMDC-132232]	57.53
COc1ccc(CNC2CCN(C)CC2)cc1-c1ccc(S(=O)(=O)NC2CCC2)s1 [TCMDC-132254]	75.62
Cc1cc(NC(=O)c2ccco2)ccc1OC1CCN(Cc2ccc(C#N)cc2)CC1 [TCMDC-133956]	24.43
O=C(C=Cc1ccc(Cl)c(Cl)c1)NCCCCCN1CCCC(CCCNC(=O)/C=C/c2ccccc2)C1 (stereo not shown) [TCMDC-139577]	89.65
O=C(NC1CCCc2ccccc21)[C@@H]1CCCN1C(=O)c1ccc(O)c(-c2cccc([N+](=O)[O-])c2)c1 (stereo partly drawn) [TCMDC-140798]	18.58
COc1ccccc1CN1CCC(CNC(=O)c2cc(-c3cccc(C(F)(F)F)c3)cs2)C1.O=C(O)C(F)(F)F (stereo not drawn) [TCMDC-134450]	-43.84
CC(=O)Nc1ccc(Nc2cc(C)nc(Nc3ccc(NC(C)=O)cc3)n2)cc1 [TCMDC-125764]	22.75
CCN(CC)CCCN(Cc1ccc(-c2ccc(C(F)(F)F)cc2)cc1)C(=O)Cn1c(SCc2cccc(F)c2F)cc(=O)c2ccccc21 [TCMDC-141175]	139.9
CCN(C)CCCn1c(N(C)C)nc2cc(-n3cnc4cc(-c5ccc(Cl)cc5)sc4c3=O)ccc21 [TCMDC-138926]	-50.75
CCc1ccc2nc(-c3ccc(F)cc3)nc(SCC(=O)Nc3sc(C)c(C)c3C#N)c2c1 [TCMDC-125430]	16.25
CN(C)c1ccc(-c2csc(C(=O)NC3CCCCN(Cc4ccc(C(C)(C)C)cc4)C3)c2)cc1 (stereo not shown) [TCMDC-134470]	63.14
Cc1nc2nc(N)nc(N)c2c(C)c1Cc1c(Cl)cccc1Cl [TCMDC-137638]	65.23
Cc1ccc(CNC(=O)[C@H](Cc2ccccc2)Nc2cc(C)nc(NCCc3ccc(F)cc3)n2)cc1 [TCMDC-134788]	66.59
COc1ccc(CCN(C)CCOc2ccc(NC(=O)COc3ccc4sc5ccccc5c(=O)c4c3)cc2)cc1OC [TCMDC-132111]	31.27
Cc1ccccc1C1CCN(C2CCC(NC(=O)c3ccc(-c4ccccc4F)o3)CC2)CC1 (stereo not drawn) [TCMDC-134110]	121.1
CCOCCCNc1ncc(-c2ccsc2)c(-c2nc(C)cs2)n1 [TCMDC-124842]	18.59
CC=CC(=O)N1CCN(c2nccc(-c3ccc(C(C)(C)C)cc3)n2)CC1 [TCMDC-124777]	7.647
O=C(CCC1CCCC1)N(Cc1ccc(-c2ccc(CNCCc3ccccn3)cc2)cc1)CC1CCCCN1 (stereo not shown) [TCMDC-141445]	104.1
C=Cc1cc(NC(=O)N2CCc3cc(OC)c(C(F)(F)F)cc32)cc(-c2cccnc2)c1 [TCMDC-139030]	-6.517

Structure (SMILES)	% Inhibition [%]
Cc1cccc(-c2nc(Nc3ccncc3)c3ccc([N+](=O)[O-])cc3n2)n1 [TCMDC-134702]	85.91
CCNc1cc(C(=O)N[C@@H](Cc2ccccc2)[C@H](O)CNC(C)(C)c2cccc(OC)c2)cc(N2CCCC2=O)c1 [TCMDC-138895]	-11.4
COc1ccc2nccc([C@@H](O)CN3CCC(NC(=O)c4cc5c(Cl)cc(Cl)cc5[nH]4)CC3)c2c1 [TCMDC-141039]	-18.46
O=c1[nH]c(NCCCCCN2CCC(c3c[nH]c4ccccc34)CC2)ncc1Cc1ccc(Cl)c(Cl)c1 [TCMDC-139189]	16.9
CCOC(=O)c1c(C)n(-c2ccc(Cl)cc2)c2ccc(OC(=O)C=Cc3ccccc3)cc12 [TCMDC-125715]	-42.41
O=C(NCCN1CCCCC1)c1cc2cc(-c3ccccc3)ccc2n1S(=O)(=O)c1ccccc1 [TCMDC-139102]	37.88
O=C(Nc1ccc(Cl)c(Cl)c1)N1CCC(CN2CCC(c3c[nH]c4ccccc34)CC2)CC1 [TCMDC-140195]	-22.77
CN1CCN(c2ccnc3ccc(NC(=O)Nc4ccc(Cl)c(Cl)c4)cc23)CC1 [TCMDC-139321]	12.28
COc1ccc(CCN(C)CCOc2ccc(NC(=O)c3cccc4c(=O)c5cc(SC)ccc5[nH]c34)cc2)cc1OC [TCMDC-131958]	53.19
CCOC(=O)NC1=NC(C)(C)N(OCc2ccc(Cl)c(Cl)c2)C(NC(=O)OCC)=N1 [TCMDC-131729]	1.326
O=C(CSc1nc2ccccc2c(=O)n1C1CC1)Nc1cc(C(F)(F)F)ccc1Cl [TCMDC-123578]	-84.13
CC(C)CNC(=O)c1ccc(-c2cccc(CN3CCC(N4CCCC4)CC3)c2)nc1 [TCMDC-134223]	24.52
O=C(CCc1c[nH]cn1)Nc1cccc(-c2ccc(-c3nc4ccccc4[nH]3)s2)c1 [TCMDC-132152]	-14.42
COc1cccc(CN2CCCN(Cc3cccc(NC(=O)c4ccc(-c5ccccc5)cc4)c3)CC2)c1 [TCMDC-141847]	-61.09
CN(CC(=O)Nc1ccc(F)cc1)C(=O)c1ccc(-c2ccc(F)cc2)o1 [TCMDC-125342]	61.72
NC(=NC1CC1)c1ccc2nc(CCCCCc3nc4ccc(C(N)=NC5CC5)cc4[nH]3)[nH]c2c1 [TCMDC-137236]	9.891
COc1ccc2ncc(C#N)c(CCN3C4CCC3CC(NCc3ccc5c(n3)NC(=O)CS5)C4)c2c1 (stereo not drawn) [TCMDC-135180]	37.34
CC(C)C[C@H](Nc1ccnc(NCC2CCCCC2)n1)C(=O)NCCOc1ccccc1 [TCMDC-134712]	15.38
Cn1c(NC(=O)C2CCCN(C(=O)c3ccc(O)c(-c4ccc(Cl)c(Cl)c4)c3)C2)nc2ccccc21 (stereo not shown) [TCMDC-140896]	30.61
COc1ccc(NC(=O)c2c(NC(=O)c3cccs3)sc3c2CCCC3)cc1 [TCMDC-125745]	-21.48
CC(C)(C)c1cc(NC2CC2)nc(-c2ccccn2)n1 [TCMDC-125826]	69.03
CC(CN1CCN(C)CC1)C(=O)Nc1ccc(-c2cccc(-c3nc4ccc(C(F)(F)F)cc4[nH]3)c2)cc1 (stereo not shown) [TCMDC-137149]	40.39
Nc1cc(-c2cccc(Cl)c2)nn1-c1ccnc2cc(Cl)ccc12 [TCMDC-134027]	-29.85
O=C(Nc1ccccc1)NC1CCN(CCC2(c3ccc(Cl)c(Cl)c3)COCN(C(=O)c3ccccc3)C2)C1 (stereo not shown) [TCMDC-141759]	59.82

Structure (SMILES)	% Inhibition [%]
Nc1c2ccccc2nc2ccc(Cl)cc12 [TCMDC-132029]	93.03
CCN(CC)CCN(Cc1ccc(-c2ccc(C(F)(F)F)cc2)cc1)C(=O)Cn1c(CCc2ccc(F)c(F)c2)cc(=O)c2ccccc21 [TCMDC-141026]	39.3
CC(C)C[C@@H](C(=O)N[C@H](C(=O)Nc1nccs1)C(C)(C)C)[C@H](CCC(F)(F)F)N(O)C=O [TCMDC-138178]	1.039
N=C(N)NN=CC(=O)Nc1ccc(Cl)cc1 [TCMDC-137472]	9.695
COc1ccc(OCCCON2C(N)=NC(N)=NC2(C)C)cc1 [TCMDC-131727]	-17.37
O=C(Nc1cccc(-c2cccc(-c3nc4ccccc4[nH]3)c2)c1)c1ccoc1 [TCMDC-136840]	9.278
CCOc1ccc(C=CC(=O)Nc2ccc3nc(N4CCN(C)CC4)cc(C)c3c2)cc1OC [TCMDC-125866]	-25.94
COc1cc(C)ccc1N1CCN(CCCCNC(=O)c2ccc(NC(=O)c3ccc(Cl)cc3)cc2)CC1 [TCMDC-138374]	-7.22
Brc1ccsc1-c1nc(NCCC(c2ccccc2)c2ccccc2)no1 [TCMDC-134185]	1.138
Cc1ccc(S(=O)(=O)n2nccc2-c2c(-c3ccc(Cl)cc3)noc2C)cc1 [TCMDC-124500]	65.37
COc1ccc(CN(C)CCCOc2ccc(NC(=O)c3cccc4c(=O)c5cccc(C)c5[nH]c34)cc2)cc1OC [TCMDC-131850]	23.76
Cc1cccc2nc(-c3ccc(-c4ccc(C(=O)NCCc5cn(C)cn5)cc4)s3)[nH]c12 [TCMDC-132499]	-4.132
Cc1ccc(-c2cc(C(=O)Nc3ccc(S(=O)(=O)N4CCOCC4)cc3)[nH]n2)c(O)c1C [TCMDC-124306]	74.46
Cc1ccc(C2=NNC3(S2)C(=O)N(C)c2ccccc23)cc1 (stereo not drawn) [TCMDC-123863]	24.25
N#Cc1cccc(C(=O)N2CCOC(CCN3CCC(c4ccccc4)CC3)(c3ccc(Cl)c(Cl)c3)C2)c1 (stereo not shown) [TCMDC-135335]	20.78
CN(C)CCNCc1ccc(-c2ccc3c(Nc4ccc(Cl)cc4F)ccnc3c2)o1 [TCMDC-138391]	96.42
CC1CN(c2cnn(C/C=C/c3ccc(NC(=O)c4ccc([N+](=O)[O-])cc4)cc3)c(=O)c2Cl)CC(C)N1 (stereo not shown) [TCMDC-132467]	91.62
CC(=O)N1Cc2ccccc2C1=O [TCMDC-131706]	7.417
Cc1cc(N[C@@H](CC(C)C)C(=O)NCCc2ccccc2)nc(NCCc2cccs2)n1 [TCMDC-134816]	67
N#Cc1cccc(C(O)C2CN(CCC3CCCCC3)CCC2(O)c2ccccc2)c1 (stereo not shown) [TCMDC-131999]	-28.27
Cc1cccc2nc(-c3ccc(-c4cccc(NC(=O)C(C)CN(C)C)c4)s3)[nH]c12 (stereo not drawn) [TCMDC-137116]	33.05
Cc1[nH]c(C)c(-c2csc3ccccc23)c(=O)c1Cl [TCMDC-136017]	42.39
